Reference: the antibiotic and cytotoxicity screens of Wong et al. (2023)
About 1,500 (3.8%) of roughly 39,000 compounds were called active. The full list was thinned out, with actives kept by preference.

These compounds were tested on HSkMC (human skeletal muscle cells) (assay: cytotoxicity call (relative viability < 0.9)). Settings: 10 µM.

Row | Structure (SMILES) | cytotoxicity call
1 | O=C1[O][SbH]23[O]C(=O)C([O]2)C2[O][SbH]4([O]C(=O)C([O]4)C1[O]3)[O]C2=O | inactive
2 | [N-]=[N+]=NCc1ccccc1C[C@]1(C(=O)N2CCOCC2)N=C(c2ccc(OCCCO)cc2)O[C@H]1c1ccccc1N=[N+]=[N-] | inactive
3 | CC(=O)O[C@H]1C(=O)[C@]2(C)[C@@H](O)C[C@H]3OC[C@@]3(OC(C)=O)[C@@H]2[C@H](OC(=O)c2ccccc2)[C@]2(O)C[C@H](O)C(C)=C1C2(C)C | inactive
4 | CC1=C[C@H]2O[C@@H]3[C@H](O)[C@@H](O[C@H]4O[C@H](CO)[C@@H](O)[C@H](O)[C@H]4O)[C@](C)([C@@]2(CO)CC1)[C@]31CO1 | active
5 | CC1OC(OC2CCC3(C=O)C4CCC5(C)C(C6=CC(=O)OC6)CCC5(O)C4CCC3(O)C2)C(O)C(O)C1O (stereo unspecified) | active
6 | Cc1cc(N(C)C)ccc1C[C@@H](C)N | inactive
7 | C[C@]12CC[C@]3(C)OC[C@](CO)(CO1)N23 | inactive
8 | CCO[C@H]1[C@H]2CC[C@@H]1NC2 | inactive
9 | Oc1cc(Cl)ccc1Oc1ccc(Cl)cc1Cl [listing 1 of 2 here] | inactive
10 | COc1ccc(C(CN(C)C)C2(O)CCCCC2)cc1.Cl (stereo unspecified) | inactive
11 | CCC1(O)C(=O)OCc2c1cc1n(c2=O)Cc2cc3ccccc3nc2-1 (stereo unspecified) | inactive
12 | COc1ccc(CCN)cc1O | inactive
13 | CC(=O)OC[C@]12CCC(C)=C[C@H]1O[C@@H]1[C@H](O)[C@@H](OC(C)=O)[C@@]2(C)[C@]12CO2 | active
14 | NC[C@@H](CC(=O)O)c1ccccc1 | inactive
15 | CC(C)=CCCC1(C)C=Cc2c(O)c3c(c(CC=C(C)C)c2O1)OC12C(=CC4CC1C(C)(C)OC2(CC=C(C)C(=O)O)C4O)C3=O (stereo unspecified) | active
16 | C[C@H]1CN([C@@H](C)CO)C(=O)CCCn2cc(nn2)CO[C@H]1CN(C)C(=O)Oc1ccc2ccccc2c1 | inactive
17 | COc1ccc(OC(=O)N(C)C[C@@H]2OCc3ccccc3-c3c(n(C)c4ccccc34)C(=O)N([C@H](C)CO)C[C@@H]2C)cc1 | inactive
18 | C=CCN1C[C@H]2CN(C(C)C)C[C@H]2C1=O | inactive
19 | NCCc1ccc(S(N)(=O)=O)cc1 | inactive
20 | Cn1cc(N2C[C@@H]3CN(CCO)C[C@@H]3C2=O)cn1 | inactive
21 | CC(C)(C#N)O[C@@H]1O[C@H](CO)[C@@H](O)[C@H](O)[C@H]1O | inactive
22 | COC1=CC(=O)OC(C=Cc2ccccc2)C1 (stereo unspecified) | inactive
23 | Cc1cc(C(C#N)c2ccc(Cl)cc2)c(Cl)cc1NC(=O)c1cc(I)cc(I)c1O (stereo unspecified) | inactive
24 | CC[C@@H](N)[C@@H](O)c1ccc(O)c(O)c1 | active
25 | CCC(N)C(O)c1ccc(O)c(O)c1.Cl (stereo unspecified) | inactive
26 | O=C(NN=Cc1ccc([N+](=O)[O-])o1)c1cc([N+](=O)[O-])cc([N+](=O)[O-])c1O | inactive

Row | Structure (SMILES) | cytotoxicity call
27 | COc1ccc(OC(=O)N(C)C[C@H]2OCc3ccccc3-c3c(n(C)c4ccccc34)C(=O)N([C@@H](C)CO)C[C@H]2C)cc1 | inactive
28 | C1COC2(CCNCC2)OC1 | inactive
29 | CC(C)=CCCC1(C)C=Cc2c(O)c3c(c(CC=C(C)C)c2O1)OC12C(=CC4CC1C(C)(C)OC2(CC=C(C)C(=O)O)C4=O)C3=O (stereo unspecified) | active
30 | CC(=O)O[C@H]1C[C@H](O[C@H]2[C@@H](O)C[C@H](O[C@H]3[C@@H](O)C[C@H](O[C@H]4CC[C@@]5(C)[C@@H](CC[C@H]6[C@@H]5C[C@@H](O)[C@]5(C)[C@@H](C7=CC(=O)OC7)CC[C@]65O)C4)O[C@@H]3C)O[C@@H]2C)O[C@H](C)[C@H]1O[C@@H]1O[C@H](CO)[C@@H](O)[C@H](O)[C@H]1O | active
31 | COc1ccc2c(c1)C[C@H](N)C2 | inactive
32 | O=C(Cc1ccccc1)c1ccccc1 | inactive
33 | CC1OC(OC2CC(O)C3(CO)C4C(O)CC5(C)C(C6=CC(=O)OC6)CCC5(O)C4CCC3(O)C2)C(O)C(O)C1O.O.O.O.O.O.O.O.O (stereo unspecified) | active
34 | Oc1cc(Cl)ccc1Oc1ccc(Cl)cc1Cl [listing 2 of 2 here] | active
35 | CC(=O)[C@]12[C@@H]3CC=C[C@H]1N2CC3 (stereo partly specified) | inactive
36 | Cc1ccc(OC(=O)N(C)C[C@@H]2OCc3ccccc3-c3c(n(C)c4ccccc34)C(=O)N([C@H](C)CO)C[C@@H]2C)cc1 | inactive
37 | CNC(=O)Oc1cccc2ccccc12 | inactive
38 | C[C@@H]1C(=O)O[C@H]2[C@H](O)[C@@]34[C@@H]5OC(=O)[C@@]3(O[C@@H]3OC(=O)[C@H](O)[C@@]34[C@H](C(C)(C)C)[C@H]5O)[C@@]12O | inactive
39 | C1COC2(CCOCC2)CN1 | inactive
40 | COCC(=O)N1C[C@@H]2c3ccccc3CN[C@@H]2C1 | inactive
41 | C[C@H]1CN(C)[C@@H](C)C[C@@H]1n1[nH]c(=O)cc1N | inactive
42 | COCC(=O)N1[C@@H]2c3ccc(C4=CCCC4)c(=O)n3C[C@H]1[C@H](CO)[C@H]2C(=O)OC | inactive
43 | COc1ccccc1C1(N)CC1 | inactive
44 | N[C@H]1C[C@H]1c1ccccc1 | inactive
45 | O/N=C1\CN2CCC1CC2 | inactive
46 | COC(=O)C[C@@H]1CC[C@H]2NC[C@@H](O)COC[C@@H]2O1 | inactive
47 | CC(=O)OC1CC2C(C)(C)C(=O)C=CC2(C)C2CCC3(C)C(=CC(=O)OC3c3ccoc3)C12C (stereo unspecified) | inactive
48 | CC1(C)S[C@@H]2[C@H](N)C(=O)N2[C@H]1C(=O)O | inactive
49 | CCC(=O)CCCCC[C@@H]1NC(=O)[C@H]2CCCCN2C(=O)[C@H]([C@H](C)CC)NC(=O)[C@H](Cc2cn(OC)c3ccccc23)NC1=O | active
50 | COc1cccc(N=[N+]=[N-])c1 | inactive
51 | O=C([O-])Cc1ccccc1.[Na+] | inactive
